The nature of experiment [1]: A CellTox Green Cytotoxicity Assay to monitor cytotoxicity in HEK293 cells - 32 hour (AID 1224881). Note: nearly all actives have a fitted effect of over 40% in size. An outline of the steps: (§1)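 Real-time, in one plate: 600 HEK293 cells/well with dead-cell DNA dye, pinned compound after 5 h, 37 C incubation over 40 h; viable cells give no appreciable fluorescence.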
Experiment [2] can be described thus: A CellTox Green Cytotoxicity Assay to monitor cytotoxicity in HepG2 cells - 0 hour (AID 1224882). Note: nearly all actives have a fitted effect of over 35% in size. The method, boiled down: (§2)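 Cytotoxicity was tracked as dead-cell DNA fluorescence in HepG2 cells treated with test compounds at 37 C; each time-point value comes from one kinetic series spanning 0, 8, 16, 24, 32 and 40 h.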
A short description of experiment [3]: A CellTox Green Cytotoxicity Assay to monitor cytotoxicity in HepG2 cells - 32 hour (AID 1224883). Note: nearly all actives have a fitted effect of over 50% in size. An outline of the steps:
as §2

The nature of experiment [4]: A CellTox Green Cytotoxicity Assay to monitor cytotoxicity in HEK293 cells - 8 hour (AID 1224884). Note: nearly all actives have a fitted effect of over 35% in size. An outline of the steps:
as §1

Experiment [5] in a line: qHTS RealTime-Glo MT Cell Viability Assay in HepG2 cells - 16 hour (AID 1224885). Note: nearly all actives have a fitted effect of over 50% in size. The method, boiled down:
(§3)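 Compound treatment began 5 h after plating HepG2 cells (600/well) with NanoLuc luciferase and prosubstrate. Plates stayed at 37 C for 40 h; luminescence was captured at six time points, 0 h through 40 h.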

Experiment [6] can be described thus: A CellTox Green Cytotoxicity Assay to monitor cytotoxicity in HEK293 cells - 16 hour (AID 1224888). Note: nearly all actives have a fitted effect of over 35% in size. The method, boiled down:
as §1

Experiment [7] is described as follows: qHTS RealTime-Glo MT Cell Viability Assay in HepG2 cells - 0 hour (AID 1224889). Note: nearly all actives have a fitted effect of over 50% in size. The method, boiled down: as §3
Experiment [8] can be described thus: A CellTox Green Cytotoxicity Assay to monitor cytotoxicity in HepG2 cells - 8 hour (AID 1224890). Note: nearly all actives have a fitted effect of over 45% in size. The method, boiled down:
as §2

The nature of experiment [9]: qHTS RealTime-Glo MT Cell Viability Assay in HEK293 cells - 24 hour (AID 1224886). For activity change, negative = cytotoxicity: top concentration of the series differs between compounds. Note: nearly all actives have a fitted effect of over 50% in size. An outline of the steps: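 Quantitative high-throughput screen of the Tox21 10K library in HEK293: cells and RealTime-Glo reagents plated together, compound added at 5 h, luminescence monitored through 40 h at 37 C.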
A general note: Quantitative high-throughput screening tests each substance at several concentrations.

The nature of experiment [10]: qHTS RealTime-Glo MT Cell Viability Assay in HEK293 cells - 8 hour (AID 1224887). For activity change, negative = cytotoxicity: top concentration of the series differs between compounds. Note: nearly all actives have a fitted effect of over 50% in size. The method, boiled down:
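Kinetic, non-lysing viability readout. Seed HEK293 (600/well) with reagent, incubate 5 h at 37 C/5% CO2, pin 23 nL compound in DMSO, incubate at 37 C, read luminescence at 0, 8, 16, 24, 32, 40 h.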

Molecules are shown by their SMILES. Where “and” joins values, the source holds several entries; their conditions need not be identical. Equal values may be shown once. Results filed as inconclusive are left out. Where a structure was tested more than once in an assay, its records may differ in their call. Calls of active or inactive are those of the source. Calls come from the whole dose curve; as a rule, active = well fitted curve in the direction sought with a large enough effect in the repeat runs; inconclusive = weak or mixed curves; inactive = no such curve, though single readings can be large; an effect the other way counts as inactive or inconclusive.
% is set by controls: 0 for no effect and ±100 for the full control effect; potency is the fitted concentration of half-maximal effect.

With `O=C1C[C@@H]2OCC=C3CN4CC[C@]56c7ccccc7N1[C@H]5[C@H]2[C@H]3C[C@H]46`, the Potency result in [1], in [2], in experiment [3], in experiment [4], in experiment [5] and in [6] was “inactive” each time. For the same compound, the Potency entry in experiment [7] and in experiment [8] was “inactive” each time.

On to `CO/N=C(\C(=O)OC)c1ccccc1CO/N=C(\C)c1cccc(C(F)(F)F)c1`, for which the Potency result in [1], in [2], in experiment [3], in [4], in [5] and in [6] was “inactive” throughout. Besides, the Potency entry in experiment [7] and in experiment [8] was “inactive” in each case.

In the case of `O.O.O.O.O.O.O=S(=O)([O-])[O-].[Ni+2]`, the Potency result in [1], in experiment [2], in experiment [3], in [4], in experiment [5] and in experiment [9] was “inactive” each time. Besides, the Potency result in [10], in experiment [6] and in experiment [8] was “inactive” throughout.

Consider `CC(=O)[O-].CC(=O)[O-].CC(=O)[O-].[Sb+3]`, for which the cytotoxicity increase in experiment [1] is 3.11% [at 2.72 µM] (inactive); in experiment [3] it was -22.1% [at 2.72 µM] (inactive); in experiment [4], -0.782% [at 2.72 µM] (inactive); in experiment [8], -8.87% [at 2.72 µM] (inactive). The cytotoxicity in experiment [2] was -11% [at 2.72 µM] (inactive). In experiment [5], the activity change, negative = cytotoxic was -7.09% [at 2.72 µM] (inactive). The activity change, negative = cytotoxicity in experiment [9] is 5.82% [at 2.72 µM] (inactive); in experiment [10], -4.44% [at 2.72 µM] (inactive). In addition, the activity change in experiment [6] is 0.422% [at 2.72 µM, stronger effect = higher value] (inactive).

For the compound `c1ccc2c(c1)cc1ccc3cccc4ccc2c1c34`, the Potency result in experiment [1], in [2], in experiment [4], in experiment [5], in [6] and in experiment [7] was “inactive” throughout. Moreover, the Potency entry in experiment [8] is “inactive”. The Potency in [3] is 7.05 µM (active).

On to `CN(C)CCc1c[nH]c2ccccc12`, for which the Potency result in experiment [1], in experiment [2], in experiment [3], in experiment [4], in [5] and in experiment [9] was “inactive” each time. In addition, the Potency result in [10], in experiment [6], in experiment [7] and in [8] was “inactive” each time.

As to `Fc1ccc(C(OCCN2CCN(CCCc3ccccc3)CC2)c2ccc(F)cc2)cc1`, the Potency was 23.9 µM (active) in [1]; 23.9 µM (active) in experiment [3]; 21.3 µM (active) in [4]; 23.9 µM (active) in [5]; 9.52 µM (active) in [9]; 16.9 µM (active) in [10]. The Potency was 21.3 µM (active) in [6] and 23.9 µM (active) in [8]. In addition, the Potency entry in experiment [2] and in experiment [7] was “inactive” in each case.

With `CC#C[C@]1(O)CC[C@H]2[C@@H]3C[C@H](C)C4=CC(=O)CC[C@]4(C)[C@H]3CC[C@@]21C`, the Potency entry in experiment [1], in experiment [2], in [3], in experiment [4], in [5] and in experiment [10] was “inactive” each time. Also, the Potency result in [6] and in experiment [8] was “inactive” each time. Also, the Potency in experiment [7] is 2.68 µM (active).

Consider `[Cl][Hg][c]1ccccc1`, for which the Potency is 2.19 µM (active) in experiment [1]; 2.45 µM (active) in experiment [3]; 2.75 µM (active) in experiment [5]; 1.23 µM (active) in experiment [9]; 1.95 µM (active) in experiment [10]; 3.09 µM (active) in experiment [8]. Moreover, the Potency result in experiment [2], in experiment [4] and in [6] was “inactive” in each case.

Take `C[C@@H]1CC2=CC(=O)CC[C@@H]2[C@H]2CC[C@@]3(C)[C@@H](CC[C@]3(C)O)[C@@H]21`: the Potency entry in [1], in [2], in experiment [3], in [4], in experiment [5] and in experiment [10] was “inactive” throughout. Moreover, the Potency entry in [6], in experiment [7] and in experiment [8] was “inactive” each time.

For the compound `O=C(N[C@@H]1N=C(c2ccccc2F)c2cccc3c2N(CC3)C1=O)c1cc2ccccc2[nH]1`, the Potency in experiment [1] was 6.01 µM (active); in [2], 26.8 µM (active); in [3], 19 µM (active); in experiment [4], 9.52 µM (active); in experiment [6] it was 5.35 µM (active); in experiment [8] it was 21.3 µM (active). Also, the Potency result in [9], in experiment [10] and in experiment [7] was “inactive” in each case.

In the case of `Oc1cccc(Cl)c1Cl`, the Potency entry in [1], in [2], in experiment [3], in experiment [4], in [5] and in [10] was “inactive” each time. Besides, the Potency result in experiment [6], in [7] and in experiment [8] was “inactive” in each case.

As to `O=[N+]([O-])c1cc(C(F)(F)F)c(Cl)c([N+](=O)[O-])c1Nc1ncc(C(F)(F)F)cc1Cl`, the Potency in experiment [1] was 24.5 µM (active); in [3] it was 4.9 µM (active); in experiment [4], 49 µM (active); in experiment [5], 24.5 µM (active); in experiment [9] it was 1.74 µM (active); in experiment [10], 5.49 µM (active). Also, the Potency in experiment [6] was 49 µM (active). Further, the Potency entry in experiment [2], in experiment [7] and in [8] was “inactive” in each case.

On to `CCCCCCCCCCCCCCn1cc[n+](C)c1`, for which the Potency in [1] is 34.7 µM (active) and 38.5 µM (active) and inactive; in experiment [3], 21.9 µM (active) and 24.3 µM (active) and inactive; in experiment [4] it was 55 µM (active) and 54.4 µM (active) and inactive; in experiment [5], 39 µM (active) and 54.4 µM (active) and inactive; in experiment [9] it was 7.78 µM (active) and 8.62 µM (active); in experiment [8] it was 39 µM (active) and 48.5 µM (active) and inactive. In addition, the Potency result in experiment [2] and in experiment [7] was “inactive” in each case.

In the case of `CN1CCc2cc(Cl)c(O)cc2[C@H]2c3ccccc3CC[C@@H]21`, the Potency entry in [1], in [2], in experiment [3], in experiment [4], in [5] and in experiment [10] was “inactive” in each case. Besides, the Potency result in experiment [6], in [7] and in experiment [8] was “inactive” each time.

The values above are taken from PubChem BioAssay (Tox21).
